Source: PubChem (several laboratories)
A selection: hits, their analogues and other compounds. The true share with any hit is near 2.2%.
Efflux pump inh = antifungal efflux pump inhibition, Nile Red retention; 330,000 tested, 0.44% active; S. cerevisiae Candida pump triplex; inhibition, % at 10 µM;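 active means plate passing quality check with inhibition over a set limit, or well fluorescence over plate mean plus 4 SD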;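 further: Nile Red retained in pooled yeast measured as flow cytometry median fluorescence; 0% = buffer negative control and 100% = Enniatin B positive control; higher means more Nile Red kept so more efflux inhibition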
SKN-1 inh = inhibitors of C. elegans SKN-1. C. elegans VP596 Pgst-4::GFP/RFP ratio, acrylamide-induced, 24 h. inhibition, % at 21.8 µM. 360,000 tested, 0.49% active. AID 624304;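 active means interference check ratio from 0.5 to 1.5 plus GFP to RFP signal ratio inhibition reaching or exceeding a fixed threshold, cut at about 30% in these data, passing the limit was not always enough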
Mot1-301 SUMO = inhibitors of SUMOylation pathway: yeast Mot1-301 growth rescue | S. cerevisiae Mot1-301 growth rescue, ATP luminescence, 38.5C; percent above DMSO median, 100 means doubled | growth rescue, % at 18.8 µM | 320,000 tested, 1% active | AID 2716;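 active means every valid replicate shows activation above 250% relative to neutral control wells; inactive means the rest, any valid replicate at or below 250%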;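 further: OY570 slx delta 5 strain wells were the positive control but not used for scaling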
sPLA2-III inh = Blocks human group III sPLA2 activity; inhibition, % at 12.2 µM; 370,000 tested, 0.56% active; QFRET BODIPY PC-A2 liposome hydrolysis, fluorescence; Q9NZ20;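 active means inhibition above mean plus 3 SD of compounds lying within the high and low control bounds, cut at about 19% in these data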;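 further: 0% = median of test compound wells and 100% = no enzyme DMSO wells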
Target sequence (Q9NZ20 whole entry, looked up): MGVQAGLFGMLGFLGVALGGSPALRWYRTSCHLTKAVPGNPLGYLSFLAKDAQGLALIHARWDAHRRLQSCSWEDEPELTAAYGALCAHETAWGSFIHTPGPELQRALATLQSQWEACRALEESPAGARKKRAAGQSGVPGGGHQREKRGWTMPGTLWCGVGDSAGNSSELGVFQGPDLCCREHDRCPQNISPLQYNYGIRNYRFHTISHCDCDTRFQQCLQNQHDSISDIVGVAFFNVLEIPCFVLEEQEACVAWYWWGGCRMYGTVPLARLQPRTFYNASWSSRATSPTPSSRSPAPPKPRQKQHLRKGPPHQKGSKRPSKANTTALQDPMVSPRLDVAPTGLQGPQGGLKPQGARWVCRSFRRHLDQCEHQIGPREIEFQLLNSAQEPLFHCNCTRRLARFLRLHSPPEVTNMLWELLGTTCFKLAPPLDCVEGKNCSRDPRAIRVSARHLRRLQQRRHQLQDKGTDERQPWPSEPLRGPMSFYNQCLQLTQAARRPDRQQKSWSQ
sPLA2 confirm = human GIII-sPLA2 inhibition, confirmation. recombinant hGIII-sPLA2, BODIPY PC-A2 QFRET fluorescence. 2,000 tested, 34% active. inhibition, % at 12.2 µM. shares compounds with sPLA2-III inh;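 active means mean inhibition across triplicates above the hit cutoff set in the earlier primary screen, cut at about 19% in these data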;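 further: 0% = enzyme with DMSO and 100% = DMSO wells lacking enzyme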
535nm interf = counter-screen for HGIII-sPLA2 inhibitors: 535nm fluorescence interference. shares compounds with sPLA2-III inh. BODIPY FL product fluorescence interference, QFRET. inhibition, % at 12.2 µM. 2,000 tested, 8.5% active;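 active means average inhibition above the solvent-only control mean plus 3 SD, cut at about 6% in these data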;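 further: 0% = DMSO with substrate plus product and 100% = DMSO with substrate alone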
BODIPY interf DR = 535nm optical interference dose response, HGIII-sPLA2 counter-screen | shares compounds with sPLA2-III inh | BODIPY FL product fluorescence interference, cell-free | IC50, µM | 240 tested, under 10 active | AID 743455;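 active means IC50 at or below 10 µM; inactive means IC50 above 10 µM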
The depositor's hits bear a star; x = no result given.

SMILES	Efflux pump inh	SKN-1 inh	Mot1-301 SUMO	sPLA2-III inh	sPLA2 confirm	535nm interf	others
O=C(NNC(=S)Nc1ccc(F)cc1)C1[C@H]2CCCC[C@@H]12 (some centres not stated)	0.0	11.3	-21.3	24.6*	22.3*	2.8
O=C(CSCc1ccccc1Cl)NNC(=S)Nc1ccccc1	0.0	2.4	-4.5	40.6*	42.0*	2.4	BODIPY interf DR=>122
O=C(NNC(=S)NC(=O)c1ccccc1)c1cccc([N+](=O)[O-])c1	-0.1	22.1	-0.6	24.7*	25.4*	-0.6
CCOc1ccc(N=Cc2ccc([N+](=O)[O-])cc2)c(O)c1	x	21.4	x	-22.8	x	x
CCCCn1c(=N)n(CC(=O)c2ccco2)c2ccccc21	-0.1	8.8	-2.7	-10.2	x	x
O=c1[nH]c2cc(Cl)c(Cl)cc2o1	x	10.0	x	-15.9	x	x
CC(Oc1ccc(Cl)cc1)C(=O)NNC(=S)NC(=O)c1ccco1 (configuration not stated)	0.1	-0.5	3.7	27.9*	36.1*	-0.8	BODIPY interf DR=>122
CC(C)Cc1c2c([nH]c(=S)c1C#N)CCCC2	0.1	13.3	36.7	20.3*	30.4*	2.4	BODIPY interf DR=>122
COCCCNCCCCSc1ccc(Cl)cc1	-0.6	-5.3	x	21.6*	-7.9	-26.7
COC(=O)c1ccc(NC(=O)CCN2CCOCC2)cc1	-0.1	-14.2	45.7	22.0*	-11.4	-4.5
CCCCC(=O)NC(c1ccc(Cl)cc1Cl)c1ccc2cccnc2c1O (configuration not stated)	-0.1	-3.8	-13.9	20.6*	29.6*	-3.3
C=CCn1c(Cc2cccs2)nnc1SCC(=O)Nc1ccc2c(c1)OCO2	x	x	x	-4.9	x	x
COc1ccc(S(=O)(=O)NCc2cccnc2)cc1C(=O)NC1CCCCC1	-0.3	4.5	-10.1	-0.6	x	x
Fc1ccccc1C1CCN(Cc2nc(CC3CC3)no2)C1 (configuration not stated)	-0.2	16.0	-15.4	2.5	x	x
CCCC(=O)NC(c1ccco1)c1cc([N+](=O)[O-])c2cccnc2c1O (configuration not stated)	-0.1	-5.3	-0.1	10.8	x	x
CCOc1cc2c3c(c1)C1(OCCO1)C(=O)N3C(C)(C)CC2C (configuration not stated)	0.2	-7.3	-13.3	-5.6	x	x
Cc1ccc(CNCCCn2cnc(C(=O)Nc3ccc(C)c(C)c3)n2)o1	x	3.8	x	-0.5	x	x
CCOC(=O)Cn1cc(C=O)c2ccccc21	-0.1	4.9	-0.4	-3.0	x	x
Cc1cccc2nc(CSC(=N)N)c(Br)n12	0.0	-1.5	1.2	23.6*	11.0	-11.2
Cc1cc(C(=O)Nc2nc(-c3ccccn3)cs2)ccc1[N+](=O)[O-]	0.2	-2.2	-5.2	26.3*	28.2*	-1.7	BODIPY interf DR=>122
S=C(Nc1ccc(Cl)cc1)c1nc2ccccc2[nH]1	1.6	8.6	2.9	30.2*	35.7*	1.6	BODIPY interf DR=>122
Cc1ccc(Nc2c(-c3ccccn3)nc3cccc(C)n23)cc1	0.1	-5.8	-24.2	22.9*	12.0	-24.6
CC(C)(C)c1ccc(C#C[C@@H]2C=C[C@@H](O)[C@@H](COC(=O)NCc3ccccc3)O2)cc1	x	x	x	-3.9	x	x
O=C(NC(=S)N1CCCCCC1)c1cccc([N+](=O)[O-])c1	-0.3	-1.5	-3.9	20.3*	15.0	-2.8
C[C@@H]1CN([C@@H](C)CO)C(=O)c2cc(Br)cnc2O[C@H]1CN(C)C(=O)Cc1ccccn1	x	5.7	x	-3.7	x	x
SMILES	Efflux pump inh	SKN-1 inh	Mot1-301 SUMO	sPLA2-III inh	sPLA2 confirm	535nm interf	others
COC(=O)c1ccc(C(=O)OC)c(NC(=S)N2CCC(C)CC2)c1	-0.3	-10.4	46.9	22.4*	6.6	-6.2
C=CCNC(=S)NNC(=O)CSc1nc2ccccc2s1	0.1	1.0	68.9	30.2*	19.7*	0.0
S=C(NCCN1CCCCC1)Nc1ccccc1	-0.1	-5.6	165.1	9.7	x	x
Cc1ccc(CNc2ccc3c(c2)OCO3)cc1	0.2	5.2	-23.4	x	x	x
N#Cc1cc2ccccc2nc1SCC(=O)Nc1ccc(S(=O)(=O)N2CCCC2)cc1	0.1	-6.7	-6.5	-3.6	x	x
COc1cccc2sc(NNC(=O)C3COc4ccccc4O3)nc12 (configuration not stated)	-0.2	9.7	x	22.5*	23.9*	-2.5
COc1cc([N+](=O)[O-])c(OC)cc1SCc1n[nH]c(=S)n1-c1ccc(F)cc1	0.0	-4.6	-12.5	22.2*	35.8*	5.6
CCOc1ccc2nc(Cl)c(C3CC(c4ccccc4)=NN3C(=O)c3ccco3)cc2c1 (configuration not stated)	0.1	x	-30.1	x	x	x
Cc1cc(C(=O)O)c(CSc2ncn[nH]2)o1	0.1	-3.2	-0.1	20.8*	0.1	-5.2
O=C1C(=Cc2ccc(F)cc2)CCc2ccccc21	x	34.7	x	-1.0	x	x
Cc1cc(C)cc(-c2nc(-c3ccncc3)no2)c1	-0.2	3.2	7.2	12.6	x	x
CN(C)C(CNC(=O)c1cnc(Cl)c(Cl)c1)c1ccccc1 (configuration not stated)	0.8	8.8	-1.5	20.7*	-2.7	-10.1
Cc1cccc(/C=N/Nc2ccc3ccccc3n2)c1	0.0	24.1	-14.0	22.6*	-20.2	-6.3
CCC(=O)NC(c1ccco1)c1cc(Br)c2cccnc2c1O (configuration not stated)	x	12.8	x	23.4*	15.7	-8.5
Cc1nn(C)c(Cl)c1C(=O)NCC(=O)O	0.0	8.7	84.9	2.3	x	x
Cc1cccc(N2CCN(S(=O)(=O)c3c(C)noc3/C=C/N(C)C)CC2)c1C	0.0	-2.8	0.3	27.1*	23.7*	-4.9
NNc1nc2c(F)cc(F)cc2s1	-0.1	8.6	37.5	20.0*	19.9*	5.3
Cc1cc2nc(-c3ccc[nH]c3=O)n(Cc3ccccc3F)c2cc1C	0.0	22.2	6.8	19.3*	-2.3	-12.8
COc1cc([N+](=O)[O-])c(OC)cc1SCc1n[nH]c(=S)n1-c1ccc(C)cc1	-0.2	-3.1	-0.7	19.3*	22.1*	5.4
Nc1ccccc1C(=O)NCC1(c2ccccc2)CCCC1	-0.1	11.7	-21.3	14.2	x	x
O=S1(=O)c2ccc(N3CC[C@@H](O)C3)cc2OCCCN1C1CC1	x	x	x	-2.4	x	x
